Bioassay records: PubChem BioAssay, several laboratories
Only some compounds are listed: those with a hit (about 6.2% of all), similar ones and a draw of the others.
Mot1-301 SUMO: yeast Mot1-301 growth rescue at high temperature, primary screen, SUMOylation pathway inhibitor project, S. cerevisiae, ATP luminescence, 38.5C | S. cerevisiae Mot1-301 growth rescue; percent above DMSO median, 100 means doubled | growth rescue, % at 18.8 µM | hit rate 1% among 320,000 | AID 2716, 2010;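 active means every valid replicate shows activation above 250% relative to neutral control wells; inactive means the rest, any valid replicate at or below 250%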;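 further: OY570 slx delta 5 strain wells were the positive control but not used for scaling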
AHR act: AHR activators, primary screen, cell-based, luminescence, luciferase reporter, human. hit rate 2.5% among 320,000. AHR-responsive luciferase reporter cells. Aryl hydrocarbon receptor (Homo sapiens), P35869. activation, % at 5 µM; in the data active means activation above about 47%;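 further: 0% = vehicle wells and 100% = reference agonist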
Target sequence (P35869 whole entry, looked up): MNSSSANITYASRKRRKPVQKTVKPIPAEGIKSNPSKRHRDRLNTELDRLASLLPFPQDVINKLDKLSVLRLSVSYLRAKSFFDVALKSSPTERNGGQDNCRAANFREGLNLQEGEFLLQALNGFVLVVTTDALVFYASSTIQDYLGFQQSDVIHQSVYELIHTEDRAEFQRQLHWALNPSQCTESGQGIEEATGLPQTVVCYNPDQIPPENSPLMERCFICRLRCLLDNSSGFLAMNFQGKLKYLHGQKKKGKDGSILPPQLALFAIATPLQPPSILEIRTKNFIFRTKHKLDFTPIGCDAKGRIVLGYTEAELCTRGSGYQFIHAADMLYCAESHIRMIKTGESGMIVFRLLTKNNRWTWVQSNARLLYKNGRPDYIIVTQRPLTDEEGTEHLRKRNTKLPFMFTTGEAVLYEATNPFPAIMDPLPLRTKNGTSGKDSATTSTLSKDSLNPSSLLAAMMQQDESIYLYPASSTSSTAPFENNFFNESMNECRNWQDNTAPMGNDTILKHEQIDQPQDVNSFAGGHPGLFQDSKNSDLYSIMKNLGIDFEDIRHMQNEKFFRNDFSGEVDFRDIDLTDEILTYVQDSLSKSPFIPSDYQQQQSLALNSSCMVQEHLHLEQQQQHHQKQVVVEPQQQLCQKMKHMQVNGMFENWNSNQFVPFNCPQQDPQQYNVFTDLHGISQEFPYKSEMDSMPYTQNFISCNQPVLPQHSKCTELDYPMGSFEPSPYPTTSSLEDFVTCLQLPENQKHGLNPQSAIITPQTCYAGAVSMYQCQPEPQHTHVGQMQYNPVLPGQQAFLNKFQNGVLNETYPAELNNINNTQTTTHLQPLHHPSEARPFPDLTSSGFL
AI-2 QS modul: Vibrio harveyi AI-2 quorum sensing modulators, primary screen, JMH597 strain, luminescence/OD600 ratio; Vibrio harveyi JMH597 AI-2 luminescence/OD600 ratio, 9 h; stronger effect = lower value; strain lacks LuxN and CqsS sensors; 0 = neutral-control median; activity change, % at 7.5 µM; hit rate 0.4% among 300,000; AID 2094, 2009; in the data active means activity change below about -75%, passing the limit was not always enough; inconclusive means no clear call, values can overlap the other calls;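 further: luminescence divided by OD600 gain over 9 h not by final OD600 alone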
Cardio protect: cardioprotection against H2O2-induced cell death, primary screen, uHTS, H9c2 cells, ATPLite luminescence; H9c2 cardiomyocytes, H2O2 injury protection, 2 h; protection from H2O2 cell death, % at 20 µM; hit rate 0.63% among 360,000;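 active means compounds giving at least 50% protection of heart cells from peroxide-induced death in the single-dose screen, raw or plate-pattern-corrected value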;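 further: 0% = DMSO wells with peroxide and 100% = DMSO wells without peroxide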
NTR1 ag: agonists of human NTR1, primary screen, imaging, U2OS cells, beta-arrestin-GFP, high content | Neurotensin receptor type 1 (Homo sapiens), P30989 | NTR1-U2OS beta-arrestin-GFP spot imaging, agonist mode | activation, % at 20 µM | hit rate 0.17% among 330,000 | AID 493036, 2011;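 active means activation at or above 40% of the spot to cytoplasm intensity ratio, with at least 20 cells analyzed; inconclusive means wells under 20 cells, flagged as cytotoxic or low count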;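 further: 0% = DMSO without peptide and 100% = 100 nM NTR1 peptide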
GRIN3A LBD mod: binders of NR3A ligand-binding domain, primary screen, biophysical, differential scanning fluorimetry, uHTS; Tm shift relative to glycine control, % at 25 µM; NR3A LBD differential scanning fluorimetry, Tm shift; 0% = protein alone, 100% = glycine-bound protein; Glutamate receptor ionotropic, NMDA 3A (GRIN3A) ligand-binding domain; hit rate 2.5% among 340,000;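 active means melting temperature shift of at least 10% of the positive control shift, at one fixed dose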
JMH597 growth: Vibrio harveyi growth inhibition, confirmation, counter-screen for AI-2 quorum sensing project, JMH597 strain, OD600 absorbance; hit rate 1% among 750; 9 h; lacks LuxN and CqsS sensors; shares compounds with AI-2 QS modul; growth inhibition, % at 7.5 µM;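 active means every replicate shows growth inhibition above 50%; inconclusive means at least half, but not all, replicates pass that cutoff; inactive means fewer than half of replicates pass it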
BB721 const-QS lum: luminescence inhibition in constitutive-on V. harveyi, confirmation, counter-screen for LuxS inhibitor project, strain BB721, luminescence readout; shares compounds with AI-2 QS modul; hit rate 95% among 750; inhibition, % at 7.5 µM; Vibrio harveyi BB721 luminescence, 9 h;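 active means inhibition above about 80% in every replicate, not just on average, limit read from the data; inconclusive means at least half of replicates past the limit, but not all; inactive means fewer than half of replicates past the limit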
BB721 growth: growth inhibition of V. harveyi BB721, confirmation, cytotoxicity control for AI-2 quorum sensing inhibitors, strain BB721, absorbance OD600. shares compounds with AI-2 QS modul. Vibrio harveyi BB721 growth, 9 h. growth inhibition, % at 7.5 µM. hit rate 3% among 750;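 active means every replicate shows growth inhibition above 50%; inconclusive means at least half but not all replicates above 50% inhibition; inactive means under half of replicates above 50% inhibition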
JMH597 AI-2 mod: Vibrio harveyi AI-2 signaling luminescence modulation – JMH597 strain, confirmation | inhibition, % at 7.5 µM | hit rate 97% among 750 | AID 2736, 2010 | shares compounds with AI-2 QS modul | Vibrio harveyi JMH597 AI-2 quorum sensing luminescence, 9 h; luxN and CqsS knockout, AI-2 only;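 active means every replicate shows more than 75% inhibition of signal versus neutral control wells; inconclusive means half to three quarters of replicates exceed 75% inhibition; inactive means fewer than half of replicates exceed 75% inhibition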
Numbers without * were called inactive; ? = inconclusive; . = not tested or not shown.

SMILES | Mot1-301 SUMO | AHR act | AI-2 QS modul | Cardio protect | NTR1 ag | GRIN3A LBD mod | JMH597 growth | BB721 const-QS lum | BB721 growth | JMH597 AI-2 mod
Cc1ccc(CNC(=O)CCc2ccccc2)cc1 | -2.6 | 2.2 | -81.0* | 3.6 | -1.5 | 2.0 | 17.5 | 92.5* | 17.8 | 93.9*
CCc1nnc(NC(=O)CSc2ccc(-c3cccs3)nn2)s1 | 45.9 | 5.9 | -88.6* | -3.0 | -1.8 | -0.6 | -8.1 | 96.8* | 11.4 | 97.9*
O=C(NC1CCN(Cc2ccc(Cl)cc2Cl)CC1)c1ccccc1 | 34.5 | 4.2 | 15.0 | -5.9 | -1.3 | -3.9 | . | . | . | .
Cc1cccc(NC(=O)CSc2nnc3ccc(-c4ccccn4)nn23)c1 | -13.4 | 17.7 | 16.6 | -2.0 | -0.1 | -1.2 | . | . | . | .
O=C(CSc1n[nH]c(=O)n1C1CC1)Nc1ccc(Cl)c(Cl)c1 | 3.8 | 6.2 | -82.6* | 1.0 | 0.4 | -1.6 | -16.1 | 88.3* | -7.2 | 91.4*
Nc1cccc(C(=O)Nc2cccc3ncccc23)c1 | 350.5 | 14.7 | ? | 0.5 | -0.7 | 3.4 | 1.9 | 4.5 | 16.9 | -3.3
Cc1ccc(O)c(N/C=C/C(=O)c2ccc(F)cc2)c1 | 7.5 | 5.0 | ? | -17.1 | 5.0 | -1.2 | 20.8 | 86.4* | 33.0 | 89.5*
Cc1ccc(CN(C)C(=O)c2cc(COc3cccc(C(F)(F)F)c3)on2)o1 | -8.7 | 2.8 | -81.5* | -8.8 | 2.1 | -0.6 | 65.4* | 95.4* | 86.6* | 96.4*
CCOC(=O)c1cccc(NC(=O)Cn2nc(C)n3cccc3c2=O)c1 | -12.0 | 0.8 | -97.3* | 12.9 | 0.1 | -3.3 | 21.6 | 99.6* | 12.4 | 99.8*
COc1ccc(CNC(=O)CCn2c(=O)[nH]c3ccccc3c2=O)cc1 | . | 2.7 | 21.0 | -1.0 | -1.9 | -0.8 | . | . | . | .
O=C(CN1C(=O)c2ccccc2S1(=O)=O)Nc1ccc(S(=O)(=O)N2CCCCC2)cc1 | 17.5 | -1.6 | -85.5* | -6.7 | 0.1 | -4.3 | 42.1 | 96.3* | 39.0 | 97.7*
O=C(Nc1nnc(S(=O)(=O)N2CCCC2)s1)c1cccc([N+](=O)[O-])c1 | 5.4 | 3.8 | 5.6 | -6.6 | 1.4 | 1.4 | . | . | . | .
COC1=CC(C)C2CC3OC(=O)CC4C(C)=C(OC)C(=O)C(C2(C)C1=O)C34C (centres undefined) | . | . | . | 1.3 | . | . | . | . | . | .
COc1ccc(S(=O)(=O)N(C)c2ccc(C(=O)N3CCC(C(N)=O)CC3)cc2)cc1 | -15.5 | -0.4 | 10.2 | -0.2 | 0.5 | 2.4 | . | . | . | .
CSc1cccc(NC(=O)CN2C(=O)c3ccccc3S2(=O)=O)c1 | -10.1 | 8.2 | -85.6* | 2.3 | 2.9 | 0.1 | 26.6 | 93.7* | 4.7 | 95.6*
O=C(NCCOc1ccccc1)c1cc2ccccc2o1 | -2.0 | 4.2 | -81.7* | -8.1 | -0.1 | -1.4 | 7.4 | 87.2* | -6.8 | 91.9*
CCOc1ccc(NC(=O)CCSc2nnc(C)s2)cc1 | 114.8 | 0.3 | 3.8 | -5.6 | 1.8 | -0.1 | . | . | . | .
Cc1ccc(CCC(=O)Nc2ccc(C#N)cc2)o1 | -6.1 | 0.2 | -79.9* | -1.3 | -0.8 | -2.7 | 26.2 | 90.3* | 23.3 | 92.9*
O=C(NCCS(=O)(=O)N1CCN(c2cccc(Cl)c2)CC1)c1ccco1 | -5.9 | -1.3 | 6.6 | 0.5 | 0.2 | 0.2 | . | . | . | .
O=C(Nc1cccc(-c2nnco2)c1)c1cccs1 | 45.2 | 7.7 | 19.2 | -0.6 | 1.1 | 2.0 | . | . | . | .
Cc1cc(Br)ccc1NC(=O)CN(C)Cc1cccs1 | 7.9 | -3.1 | -9.7 | -1.0 | 0.5 | -0.9 | . | . | . | .
COc1c[nH]n(-c2ccccc2)c(=O)c1=O | 1.3 | -0.3 | 30.3 | 9.9 | 1.4 | -1.6 | . | . | . | .
CC(=O)c1cccc(OCc2cc(C(=O)N(C)Cc3cnccn3)no2)c1 | -8.4 | 6.9 | ? | -0.2 | -0.1 | -0.7 | 21.0 | 92.4* | 15.1 | 94.5*
Cc1cc(C(=O)NNC(=O)c2ccc(NC(=O)CC#N)cc2)c(C)o1 | 9.4 | 0.0 | . | 3.5 | -2.2 | 0.1 | . | . | . | .
Cn1cnc(S(=O)(=O)Nc2ccc(OC(F)(F)F)cc2)c1 | . | 3.1 | ? | -5.3 | -0.8 | 1.6 | 1.4 | -33.6 | -27.1 | 88.3*
SMILES | Mot1-301 SUMO | AHR act | AI-2 QS modul | Cardio protect | NTR1 ag | GRIN3A LBD mod | JMH597 growth | BB721 const-QS lum | BB721 growth | JMH597 AI-2 mod
CC(=O)c1ccc(NC(=O)CCc2ccc(C)o2)cc1 | 0.6 | -0.2 | -88.1* | -0.5 | 0.3 | -15.8 | -2.5 | 94.7* | -15.8 | 96.4*
CCc1nc2ccc(C(=O)NCCCn3ccnc3)cn2c1N(C)Cc1ccc(OC)cc1 | . | . | . | 0.0 | . | . | . | . | . | .
CCN1CCN(S(=O)(=O)c2ccc(Cl)c(C(=O)NCCc3ccccc3)c2)CC1 | -6.6 | 8.2 | 15.8 | -3.4 | 1.7 | -0.4 | . | . | . | .
COc1cccc(Nc2nc(C(N)C3CCCCC3)cs2)n1 (centres undefined) | . | . | . | -6.7 | . | . | . | . | . | .
COC(=O)CSc1nnc(COc2cccc3ccccc23)o1 | 22.5 | 4.1 | -83.3* | -2.1 | -0.2 | 1.6 | -3.2 | 92.3* | -17.9 | 93.2*
O=C(NNS(=O)(=O)c1ccccc1)c1cc2cc3ccccc3nc2s1 | 64.2 | 36.4 | 16.8 | 11.7 | -1.1 | -3.4 | . | . | . | .
N/C(=N\OC(=O)CCc1ccccc1)c1ccccc1Cl | -1.0 | -1.1 | -85.5* | -3.8 | 2.4 | -4.3 | 9.1 | 92.1* | 4.1 | 92.5*
C=CCN=C1N[C@@H](c2cccc(C(F)(F)F)c2)C(C(=O)OC)=C(C)N1CC | 245.2 | 3.9 | 7.8 | 15.2 | -3.8 | 0.8 | . | . | . | .
CCN(CC)C(=O)c1sc2nc(-c3ccncc3)[nH]c(=O)c2c1C | -21.5 | 5.2 | 19.1 | 14.9 | -0.8 | -3.5 | . | . | . | .
COc1ccccc1-c1cccc([C@@H]2C[C@H]3[C@H](CON3C)CN2C(=O)CCc2ccccc2)c1 | . | . | . | 20.4 | . | -0.3 | . | . | . | .
c1csc(-c2nc3ccccc3[nH]2)c1 | 7.1 | 44.2 | . | -8.9 | -1.6 | -8.2 | . | . | . | .
